Consider 10 molecules from PubChem BioAssay (Tox21).

Values without a mark were called inactive. Records with an inconclusive call do not appear. The source made the active and inactive calls. Unless noted, the call rests on the fitted dose curve.

Test [1] in a line: Nuclear factor erythroid 2-related factor 2/antioxidant responsive element (Nrf2/ARE) small molecule agonists: qHTS cell viability counter screen in human keratinocytes (AID 1919968; active means well fitted curve in the direction sought with a large enough effect in the repeat runs; an effect the other way counts as inactive or inconclusive; further: nearly all actives have a fitted effect of over 55% in size; further: potency means the concentration at half of the fitted maximal effect). The essentials: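 HaCaT ARE reporter line, 1,500 cells/well; 5 h settle, 37 C/5% CO2; cpd in DMSO pinned; 23 h exposure; CellTiter-Fluor, 1 h; fluorescence.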
Test [2] addresses Gonadotropin-releasing hormone receptor (Homo sapiens) (UniProt P30968). Kind of test: Human gonadotropin-releasing hormone receptor (GnRHR) small molecule agonists, calcium flux assay in GnRHR-HEK293 cells (AID 1920063). Further: nearly all actives have a fitted effect of over 35% in size. In a few lines: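 GnRHR-HEK293, 1500 cells/well, 18 h 37 C/5% CO2; Ca dye 1 h 37 C; cpd pinned (DMSO), agonist mode; kinetic FL 480/540, 3 min, 1 s reads; 15 conc, n=3.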
A general note: Calcium assays in cells follow changes in intracellular calcium, usually with a dye or a luminescent sensor.

The target in test [3] is KiSS-1 receptor (Homo sapiens) (UniProt Q969F8). Put plainly: Human kisspeptin (KISS1R) small molecule agonists, calcium flux assay in KISS1R-HEK293 cells (AID 1920064; active means well fitted curve in the direction sought with a large enough effect in the repeat runs; an effect the other way counts as inactive or inconclusive). In a few lines:
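Stable human KISS1R HEK293 line; 18 h plating, 37 C/5% CO2; calcium dye 1 h 37 C; compound pin transfer; kinetic fluorescence Ex/Em 480/540, 3 min.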

A short description of test [4]: G protein-coupled receptor (GPCR) small molecule agonists, calcium flux assay: HEK293 wild type cell line counter screen (AID 1920065). The essentials: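 Kinetic fluorescence at Ex/Em 480/540, recorded every second over 3 min, served as the read-out after compound addition. Each compound was tested at 15 concentrations in triplicate on cells pre-loaded with calcium dye for 1 h.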

The nature of test [5]: p53 small molecule agonists, cell-based qHTS assay with rat liver microsomes: qHTS cell viability counter screen (AID 1963580). Further: nearly all actives have a fitted effect of over 45% in size. Further: potency means the concentration at half of the fitted maximal effect. In a few lines:
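HCT-116 p53RE-bla, 4,000 cells/well, 5 h pre-incubation; cpd + rat liver microsomes 0.5 mg/mL + NADPH 0.5 mg/mL (final); 16 h, 37 C; CellTiter-Glo, 30 min RT; luminescence.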
(In general: Quantitative high-throughput screening tests each substance at several concentrations.)

Test [6] is described as follows: p53 small molecule agonists, cell-based qHTS assay: qHTS cell viability counter screen (AID 1963581). Further: nearly all actives have a fitted effect of over 45% in size. Further: potency means the concentration at half of the fitted maximal effect. In a few lines: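 HCT-116 p53RE-bla cells, 4,000/well, plated 5 h before compound pin transfer; 16 h at 37 C; bla substrate 2 h RT; then CellTiter-Glo, 30 min RT, luminescence.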
Test [7] addresses 5-hydroxytryptamine receptor 2A (Homo sapiens) (UniProt P28223). Kind of test: 5-hydroxytryptamine receptor 2A (HTR2A) small molecule antagonists, cell-based qHTS assay (AID 1963586). Further: nearly all actives have a fitted effect of over 45% in size. Further: potency means the concentration at half of the fitted maximal effect. The essentials: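 Antagonist-mode intracellular calcium assay: DOI (4 nM) added after 5 min compound pre-incubation at room temperature to dye-loaded HTR2A-CHO cells. Fluorescence followed for 3 min, sampled every second.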

The target is the same in test [8]. Put plainly: 5-hydroxytryptamine receptor 2A (HTR2A) small molecule agonists, cell-based qHTS assay (AID 1963587). Further: nearly all actives have a fitted effect of over 30% in size. The essentials:
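Kinetic calcium-flux fluorescence (2 min, 1 sec intervals) after compound addition in agonist mode. HTR2A-CHO cells were cultured 18 h, then dye-loaded 1 h at 37 C.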

For test [9], the target named is Muscarinic acetylcholine receptor M1 (Homo sapiens) (UniProt P11229). Kind of test: Cholinergic receptor muscarinic 1 (CHRM1) small molecule agonists, cell-based qHTS assay (AID 1963589). Further: nearly all actives have a fitted effect of over 35% in size. In a few lines: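 Human M1 in stable CHO line; 18 h plating, 1 h dye load 37 C; cpd added (agonist mode); Ca2+ fluorescence kinetic read, 1 s intervals; 15 conc, 3 runs.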
Test [10] can be described thus: cAMP Responsive Elements (CRE) small molecule agonists, cell-based qHTS assay (AID 1963590). The essentials: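 HEK 293T CRE-bla, 2,000 cells/well, 18 h preincubation 37 C/5% CO2; cpds (DMSO) pinned, 3 h; LiveBLAzer B/G FRET substrate, 2 h RT.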
Test [11] can be described thus: cAMP Responsive Elements (CRE) small molecule antagonists, cell-based qHTS assay (AID 1963591; active means well fitted inhibition curve with a large enough effect in the signal ratio in the repeat runs, not every such curve was filed as active; the % refers to the signal ratio). The essentials: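 Beta-lactamase reporter read by FRET substrate (LiveBLAzer B/G) after 2 h at room temperature. CRE-bla HEK293T cells had received compound plus 0.25 uM (final) NKH477 for 3 h at 37 °C.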
In test [12] the target is Beta-2 adrenergic receptor (Homo sapiens) (UniProt P07550). Put plainly: Adrenergic beta2 receptor (ADRB2) small molecule antagonists, cell-based qHTS assay (AID 1963592). Further: series mostly up to about 92 µM; nearly all actives have a fitted effect of over 50% in size. In a few lines:
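Cells (CHO, stable ADRB2 overexpression) incubated 18-20hr at 37C; compounds added from DMSO; agonist mix (1nM isoproterenol, 100uM IBMX, 25uM Ro-20-1724) added; 0.5hr RT; d2-cAMP and anti-cAMP-cryptate added; 1hr RT; 665/615 nm read.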

Test [13] shares this target. Put plainly: Adrenergic beta2 receptor (ADRB2) small molecule agonists, cell-based qHTS assay (AID 1963593).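 Further: CHO cells stably overexpressing human ADRB2.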 The essentials: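 CHO cells stably over-expressing ADRB2 were plated overnight at 37C, then dosed with compounds plus a stimulation mix containing 100uM IBMX and 25uM Ro-20-1724 for 0.5hr at room temperature. cAMP was measured by HTRF competition, 1hr.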
Test [14] addresses D(2) dopamine receptor (Homo sapiens) (UniProt P14416). Kind of test: Dopamine D2 receptor (DRD2) small molecule agonists, cell-based qHTS assay (AID 1963594). Further: nearly all actives have a fitted effect of over 35% in size. In a few lines:
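cAMP accumulation in DRD2-HEK293 cells measured by HTRF after 1 h detection; compounds added 10 min before NKH477 (200nM […]) forskolin-analogue stimulation, 30 min at room temperature, with Ro20-1724 present at 0.1 mM final.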

For test [15] the target is unchanged. Kind of test: Dopamine D2 receptor (DRD2) small molecule antagonists, cell-based qHTS assay (AID 1963595; active means well fitted inhibition curve with a large enough effect in the signal ratio in the repeat runs, with a control signal flat; the % refers to the signal ratio). In a few lines:
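HEK293 cells stably expressing DRD2, preincubated with 0.1 mM Ro20-1724 and compounds 10 min, were stimulated with 200 nM NKH477 plus 12 nM quinpirole for 30 min at room temperature; cAMP measured by HTRF (665/620 nm).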

Test [16] in a line: p53 small molecule agonists, cell-based qHTS assay with human liver microsomes: qHTS cell viability counter screen (AID 1963579). Further: nearly all actives have a fitted effect of over 45% in size. Further: potency means the concentration at half of the fitted maximal effect. In a few lines:
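Metabolic activation used human liver microsomes and NADPH, both 0.5 mg/mL final, over 16 hours at 37 C on p53RE-bla cells (4,000/well). Cytotoxicity measured by CellTiter-Glo luminescence, 30 min at room temperature.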

Test [17] deals with Muscarinic acetylcholine receptor M1 (Homo sapiens) (UniProt P11229). Kind of test: Cholinergic receptor muscarinic 1 (CHRM1) small molecule antagonists, cell-based qHTS assay (AID 1963588). Further: nearly all actives have a fitted effect of over 40% in size. In a few lines:
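CHRM1-CHO calcium-flux assay, antagonist mode. Cells were seeded 18 h, dye-loaded 1 h at 37 C and given compound for 5 min at RT, then acetylcholine was added at 50nM. FDSS fluorescence was read 3 min; 15 concentrations, three runs.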

Test [18] in a line: p53 small molecule agonists, cell-based qHTS assay with human liver microsomes (AID 1963577).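 Further: p53 response element beta-lactamase reporter cells with liver microsomes plus NADPH.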 The essentials: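 With metabolic activation: human liver microsomes (0.5 mg/mL final) plus NADPH (0.5 mg/mL final) added alongside compounds to p53RE-bla cells; 16 h 37 C exposure; beta-lactamase read by LiveBLAzer fluorescence.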
Test [19] can be described thus: p53 small molecule agonists, cell-based qHTS assay with rat liver microsomes (AID 1963578). In a few lines:
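Metabolic activation by rat liver microsomes and NADPH, each 0.5 mg/mL final, added right after compounds to p53RE-bla reporter cells (4,000/well, plated 5 h earlier). 16 h at 37 C, then LiveBLAzer substrate for 2 h at room temperature in the dark; fluorescence read-out.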

The nature of test [20]: p53 small molecule agonists, cell-based qHTS assay (AID 1963582; active means well fitted activation curve with a large enough effect in the signal ratio in the repeat runs, not every such curve was filed as active; the % refers to the signal ratio). In a few lines:
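Reporter line: p53RE-bla. Pre-incubation 5 h, 37 C, 5% CO2; compound (DMSO, pin tool) 16 h, 37 C; B/G FRET substrate 2 h RT; fluorescence intensity read.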

KiSS-1 receptor (Homo sapiens), sequence (Q969F8 whole entry, looked up): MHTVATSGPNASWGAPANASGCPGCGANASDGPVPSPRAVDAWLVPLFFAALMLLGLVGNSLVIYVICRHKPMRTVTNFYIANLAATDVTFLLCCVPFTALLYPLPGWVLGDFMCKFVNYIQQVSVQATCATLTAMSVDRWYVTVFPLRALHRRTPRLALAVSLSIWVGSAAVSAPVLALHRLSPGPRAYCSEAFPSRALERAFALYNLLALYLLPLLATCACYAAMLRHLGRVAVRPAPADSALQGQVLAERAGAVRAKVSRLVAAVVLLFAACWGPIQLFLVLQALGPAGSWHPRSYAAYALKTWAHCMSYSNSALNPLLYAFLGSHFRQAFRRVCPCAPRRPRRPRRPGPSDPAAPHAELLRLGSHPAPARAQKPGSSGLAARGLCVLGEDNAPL
5-hydroxytryptamine receptor 2A (Homo sapiens), sequence (P28223 whole entry, looked up): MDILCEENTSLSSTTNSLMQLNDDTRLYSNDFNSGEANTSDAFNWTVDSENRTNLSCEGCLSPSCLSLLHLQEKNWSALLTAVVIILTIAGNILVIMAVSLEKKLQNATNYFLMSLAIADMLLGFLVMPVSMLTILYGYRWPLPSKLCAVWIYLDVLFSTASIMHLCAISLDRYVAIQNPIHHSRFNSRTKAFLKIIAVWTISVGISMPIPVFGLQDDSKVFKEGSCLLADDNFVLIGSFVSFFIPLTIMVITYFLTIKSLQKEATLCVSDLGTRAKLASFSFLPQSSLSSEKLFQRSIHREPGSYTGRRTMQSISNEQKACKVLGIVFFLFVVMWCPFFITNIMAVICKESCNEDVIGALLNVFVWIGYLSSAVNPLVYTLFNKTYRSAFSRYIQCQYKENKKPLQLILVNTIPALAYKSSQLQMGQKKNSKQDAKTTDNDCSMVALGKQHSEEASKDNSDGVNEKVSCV
Gonadotropin-releasing hormone receptor (Homo sapiens), sequence (P30968 whole entry, looked up): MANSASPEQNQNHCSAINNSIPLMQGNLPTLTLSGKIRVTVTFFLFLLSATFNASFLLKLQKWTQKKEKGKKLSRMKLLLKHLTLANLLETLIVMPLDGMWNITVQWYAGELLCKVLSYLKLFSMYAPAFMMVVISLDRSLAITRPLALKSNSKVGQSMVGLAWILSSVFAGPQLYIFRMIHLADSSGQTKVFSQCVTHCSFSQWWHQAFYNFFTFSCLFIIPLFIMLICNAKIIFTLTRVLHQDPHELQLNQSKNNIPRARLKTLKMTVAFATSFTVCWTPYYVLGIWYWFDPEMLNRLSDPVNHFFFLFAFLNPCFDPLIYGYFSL
Muscarinic acetylcholine receptor M1 (Homo sapiens), sequence (P11229 whole entry, looked up): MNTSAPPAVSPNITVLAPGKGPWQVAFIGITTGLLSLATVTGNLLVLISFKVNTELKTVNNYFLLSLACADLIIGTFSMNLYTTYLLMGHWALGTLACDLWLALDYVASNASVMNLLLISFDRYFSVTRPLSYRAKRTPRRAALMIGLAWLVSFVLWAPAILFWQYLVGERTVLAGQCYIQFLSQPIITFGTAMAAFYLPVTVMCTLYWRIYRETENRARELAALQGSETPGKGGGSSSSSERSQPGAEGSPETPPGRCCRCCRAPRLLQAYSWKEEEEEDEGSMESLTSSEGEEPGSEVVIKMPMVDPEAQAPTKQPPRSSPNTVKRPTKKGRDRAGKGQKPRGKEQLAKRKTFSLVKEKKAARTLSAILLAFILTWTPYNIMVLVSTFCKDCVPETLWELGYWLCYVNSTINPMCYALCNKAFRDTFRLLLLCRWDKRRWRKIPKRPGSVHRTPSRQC
Beta-2 adrenergic receptor (Homo sapiens), sequence (P07550 whole entry, looked up): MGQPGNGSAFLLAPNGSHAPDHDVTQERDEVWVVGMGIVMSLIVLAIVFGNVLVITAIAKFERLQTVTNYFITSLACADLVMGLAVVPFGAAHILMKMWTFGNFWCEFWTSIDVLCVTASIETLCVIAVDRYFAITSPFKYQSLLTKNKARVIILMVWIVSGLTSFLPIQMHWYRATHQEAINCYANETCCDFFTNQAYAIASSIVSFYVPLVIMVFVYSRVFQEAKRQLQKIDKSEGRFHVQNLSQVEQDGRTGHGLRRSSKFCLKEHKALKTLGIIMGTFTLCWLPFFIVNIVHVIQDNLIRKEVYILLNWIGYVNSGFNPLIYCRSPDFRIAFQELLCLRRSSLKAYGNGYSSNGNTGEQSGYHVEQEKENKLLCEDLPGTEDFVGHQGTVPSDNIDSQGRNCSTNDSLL
D(2) dopamine receptor (Homo sapiens), sequence (P14416 whole entry, looked up): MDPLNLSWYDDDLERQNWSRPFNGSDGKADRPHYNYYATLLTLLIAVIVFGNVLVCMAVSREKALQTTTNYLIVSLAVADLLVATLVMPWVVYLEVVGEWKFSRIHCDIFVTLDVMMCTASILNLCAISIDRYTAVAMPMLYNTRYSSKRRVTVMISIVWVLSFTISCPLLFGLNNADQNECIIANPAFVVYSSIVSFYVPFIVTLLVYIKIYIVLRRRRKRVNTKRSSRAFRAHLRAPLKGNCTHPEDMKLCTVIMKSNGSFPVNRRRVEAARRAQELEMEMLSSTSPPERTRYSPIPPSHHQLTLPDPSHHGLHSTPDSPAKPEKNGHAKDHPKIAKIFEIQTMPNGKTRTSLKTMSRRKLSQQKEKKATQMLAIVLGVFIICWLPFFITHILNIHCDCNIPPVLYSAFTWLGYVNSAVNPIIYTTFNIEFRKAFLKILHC

Consider `CNC(=O)Oc1cccc(C(C)C)c1`, for which the Potency result in [1], in test [2], in test [3], in test [4], in [5] and in [6] was “inactive” each time. For the same molecule, the Potency entry in test [7], in test [8], in [9], in test [10], in [11] and in test [12] was “inactive” each time. For the same molecule, the Potency entry in test [13], in test [14] and in test [15] was “inactive” in each case.
Turning to `CC(=O)[O-].[Tl+]`, the Potency result in test [1], in [2], in test [3], in [16], in test [5] and in test [7] was “inactive” each time. Moreover, the Potency result in [8], in test [17], in [9], in test [10], in [12] and in test [14] was “inactive” in each case. Also, the Potency result in test [15] is “inactive”.
Turning to `O=c1c(C2CC(c3ccc(-c4ccc(Br)cc4)cc3)Cc3ccccc32)c(O)sc2ccccc12` (centres undefined), the Potency is 29.8 µM (active) in [1] and 8.9 µM (active) in [6]. Further, the Potency result in test [2], in test [3], in [18], in test [19], in test [16] and in test [5] was “inactive” throughout. In addition, the Potency entry in test [20], in test [7], in test [8], in test [17], in test [9] and in test [12] was “inactive” each time. Moreover, the Potency result in test [13], in test [14] and in [15] was “inactive” each time.
With `CCNC(=O)NC(=O)/C(C#N)=N/OC`, the Potency entry in test [1], in [2], in test [3], in test [4], in [5] and in test [6] was “inactive” in each case. For the same molecule, the Potency result in [7], in [8], in test [17], in test [9], in test [11] and in test [12] was “inactive” each time. Further, the Potency entry in [14] and in [15] was “inactive” in each case.
Turning to `CCCCC/C=C\C/C=C\C/C=C\C/C=C\CCCC(=O)NCC(=O)O`, the Potency result in test [1], in test [2], in test [3], in test [19], in test [16] and in test [5] was “inactive” in each case. Further, the Potency result in test [17], in test [9], in test [12], in test [13] and in test [15] was “inactive” each time. Moreover, the Potency in [7] is 14.5 µM (active).
As for `CCOP(=S)(OCC)SC(CCl)N1C(=O)c2ccccc2C1=O` (centres undefined), the Potency entry in test [1], in [2], in test [3], in test [16], in test [5] and in test [6] was “inactive” in each case. Further, the Potency result in test [7], in test [9], in test [14] and in test [15] was “inactive” each time.
Consider `C=CCN1CC[C@]23c4c5ccc(O)c4O[C@H]2C(=O)CC[C@@]3(O)[C@H]1C5`, for which the Potency entry in [1], in [2], in test [3], in test [4], in test [16] and in [5] was “inactive” in each case. Moreover, the Potency result in test [11], in [12], in [14] and in test [15] was “inactive” throughout.
As to `CCOCn1c(-c2ccc(Cl)cc2)c(C#N)c(Br)c1C(F)(F)F`, the Potency in test [1] is 34.4 µM (active); in [16] it was 22.9 µM (active); in test [5], 22.9 µM (active). In addition, the Potency result in test [2], in [3], in test [7], in test [8], in test [17] and in test [9] was “inactive” each time. Further, the Potency entry in [14] and in test [15] was “inactive” each time.
As for `c1ccc(OCC2CO2)cc1` (centres undefined), the Potency entry in [1], in test [2], in [4], in test [18], in test [19] and in test [16] was “inactive” each time. Moreover, the Potency result in [5], in [6], in test [20], in test [7], in test [8] and in test [17] was “inactive” each time. The Potency result in test [9], in test [10], in test [11], in test [12], in test [13] and in [14] was “inactive” each time. Also, in test [15], the Potency result was “inactive”.
As to `[O]=[Cd]`, the Potency entry in test [1], in test [2], in test [4], in [18], in test [19] and in [16] was “inactive” in each case. Moreover, the Potency result in test [5], in [6], in [20], in [7], in test [8] and in test [17] was “inactive” throughout. Further, the Potency entry in test [9], in test [10], in test [11], in test [12], in [14] and in test [15] was “inactive” each time.
